Our source for the cell viability values is the supplement of paper PMC10941209.

The subject of the test is HFF. Nature of the test: cell viability relative to DMSO control; higher = less cytotoxic. The following applies: 1 µM; 72 h. The protocol: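 Single-dose cytotoxicity screen of the MMV Pandemic Response Box at 1 uM on human foreskin fibroblasts (HFF), 72 h at 37 C. Viability measured by MTT (OD 550 nm) and normalised to the DMSO control (% survival).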

The cell viability is the share of living cells, or the viability signal relative to a control. `O=C(O)[C@H]1C2CCC(CC2)[C@@H]1Nc1nc(-c2c[nH]c3ncc(F)cc23)ncc1F`: the cell viability was determined as 67%.

In the case of `COc1cc(Cc2cnc(N)nc2N)c2c(c1OC)OC(C1CC1)C=C2` (configuration not stated), the cell viability is 74.3%.

As to `O=C(NO)C1(CS(=O)(=O)c2ccc(Oc3ccc(Cl)cc3)cc2)CCOCC1`, the cell viability is 72.6%.

On to `O=[N+]([O-])/C(Br)=C/c1ccc(Br)o1`, for which the cell viability came to 63.2%.

In the case of `CN(O)C(=O)c1cc2c(CN3CCC[C@H]3C(N)=O)cn(Cc3ccc(F)cc3)c2cn1`, the cell viability amounted to 64.1%.

Compound `CC[C@@]1(O)C(=O)OCc2c1cc1n(c2=O)Cc2cc3c(CN(C)C)c(O)ccc3nc2-1` gave a cell viability of 50.1%.

`COc1nc2ccc(Br)cc2cc1[C@@H](c1ccccc1)[C@@](O)(CCN(C)C)c1cccc2ccccc12`: the cell viability was 72.3%.

For the compound `Clc1ccc(COC(Cn2ccnc2)c2ccc(Cl)cc2Cl)c(Cl)c1` (configuration not stated), the cell viability worked out at 66.8%.

Take `O=C(NCc1ccc(F)cc1)c1c(O)c2ncccc2[nH]c1=O`: the cell viability was 50.8%.

For the compound `Cc1cc(O)c2c(c1)C(=O)c1c(I)c(O)c(I)c(O)c1C2=O`, the cell viability amounted to 71.9%.

On to `CN1c2ccc(Cl)cc2N(c2ccccc2)C(=O)c2cn(Cc3ccc(CN4CCOCC4)cc3)nc21`, for which the cell viability worked out at 68.2%.

On to `CC(C)(C)OC(=O)NCc1ccc(C(=O)N[C@H]2CCOC2=O)cc1`, for which the cell viability was 65.7%.

Turning to `CCCC(=O)OCCc1ccccc1`, the cell viability came to 65.3%.

Take `O=C(NCc1ncc(C(F)(F)F)cc1Cl)c1c(Cl)cccc1Cl`: the cell viability came to 74.8%.

As for `CC(C)(C)NC(=O)[C@@H]1CN(Cc2cnc3occc3c2)CCN1C[C@@H](O)C[C@@H](Cc1ccccc1)C(=O)N[C@H]1c2ccccc2C[C@H]1O`, the cell viability was found to be 72.6%.

Turning to `CSC[C@H]1CN(Cc2c[nH]c3c(N)ncnc23)C[C@@H]1O`, the cell viability was determined as 61.5%.

Compound `CCN(CC)CCn1c(=N)n(CC(O)COc2ccc(Cl)cc2Cl)c2ccccc21` (configuration not stated) gave a cell viability of 60.7%.

The compound `C[C@H](Cn1cnc2c(N)ncnc21)OCP(=O)(O)O` showed a cell viability of 58.1%.

Compound `OB1OCc2cc(Cl)ccc21` showed a cell viability of 68.1%.

`C[C@H]1COc2c(N3CCN(C)CC3)c(F)cc3c(=O)c(C(=O)O)cn1c23` showed a cell viability of 66%.

In the case of `O=C(NC(=O)N1CCCc2ccccc21)c1cccc(Cl)c1`, the cell viability turned out to be 75.5%.

`c1ccc(-c2nnc3c4ccccc4c(N4CCNCC4)nn23)cc1` yielded a cell viability of 73.2%.

Turning to `Fc1ccc(-c2nc(-c3c[nH]c4ccc(Br)cc34)[nH]c2-c2ccc(F)cc2)cc1`, the cell viability worked out at 67.2%.

`CN1CCN(c2ccc3[nH]c(-c4ccc5[nH]c(-c6ccc(O)cc6)nc5c4)nc3c2)CC1` yielded a cell viability of 68.8%.

Compound `Cc1cccc(C)c1C(=O)Nc1nc(-c2ccccn2)cc2ccccc12` showed a cell viability of 74.7%.

Compound `CNCC(=O)OCc1cccnc1N(C)C(=O)OC(C)[n+]1cnn(C[C@](O)(c2cc(F)ccc2F)[C@@H](C)c2nc(-c3ccc(C#N)cc3)cs2)c1` (some centres not stated) gave a cell viability of 60.6%.

On to `O[C@@](Cn1cnnn1)(c1ccc(F)cc1F)C(F)(F)c1ccc(-c2ccc(OCC(F)(F)F)cc2)cn1`, for which the cell viability amounted to 58.9%.

In turn, `NNC(=O)c1ccncc1` displayed a cell viability of 62.8%.

The compound `O=C(NCc1cccc2ccccc12)c1cccs1` registered a cell viability of 66%.

With `COCCn1cnc2c(O)nc(Nc3ccccc3)nc21`, the cell viability came out at 61%.

As for `CC(C)Cn1c(=O)n(C)c(=O)c2c(-c3cncn3C)n(Cc3cccc4ccccc34)nc21`, the cell viability is 63.1%.

Take `CC(=O)Oc1ccccc1C(=O)Nc1ncc([N+](=O)[O-])s1`: the cell viability was 62.8%.

`COc1cc(NC(=O)CN2C(=O)NC(c3ccccc3)(c3ccccc3)C2=O)cc(OC)c1` showed a cell viability of 61%.

`Cc1ccc(NC(=O)c2ccc(CN3CCN(C)CC3)cc2)cc1Nc1nccc(-c2cccnc2)n1`: the cell viability was 50.1%.

`N=C(N)NCCCCC(=O)Nc1cc(C(F)(F)F)cc(NC(=O)c2cc(C(=O)Nc3cc(C(F)(F)F)cc(NC(=O)CCCCNC(=N)N)c3O[C@@H]3CCNC3)ncn2)c1O[C@@H]1CCNC1` showed a cell viability of 57.6%.

`N#Cc1c(F)c(Cl)c(NCc2ccccc2)c(C#N)c1F` gave a cell viability of 66.6%.

The compound `CCn1cc(C(=O)O)c(=O)c2cc(F)c(N3CCNC(C)C3)c(F)c21` (configuration not stated) showed a cell viability of 71.2%.

Compound `CCN(CC)CCCC(C)Nc1ccnc2cc(Cl)ccc12` (configuration not stated) registered a cell viability of 66.4%.

Compound `O=S(=O)(Nc1ccc(O)cc1)c1cccc2cccnc12` displayed a cell viability of 66.5%.

`CNC(=O)C1O[C@@H](n2cnc3c(NCc4cccc(I)c4)nc(Cl)nc32)[C@H](O)[C@@H]1O` (some centres not stated) came in with a cell viability of 61.2%.

As for `O=C(O)C(Cc1c[nH]c2ccccc12)N1C(=O)c2ccccc2C1=O` (configuration not stated), the cell viability amounted to 68.5%.

For the compound `Nc1nc(Nc2ccc3nc(-c4ccc(F)cc4)cc(N)c3c2)cc(-c2ccccc2)n1`, the cell viability is 78.1%.

`CCc1nc(N)nc(N)c1C#CC(C)c1cc(OC)cc(-c2ccncc2)c1` (configuration not stated) displayed a cell viability of 79.3%.

The compound `Oc1c(C(Nc2ccccn2)c2ccccc2)ccc2cccnc12` (configuration not stated) came in with a cell viability of 69.9%.

In turn, `CCc1nc(N)nc(N)c1C#CCc1ccccc1` displayed a cell viability of 69.3%.

The compound `Cc1ccn2c(C(=O)NCc3ccccc3)c(C)nc2c1` yielded a cell viability of 66.8%.

`CCNC(=O)Nc1cc(-c2ccccc2)c(-c2cncc(C(=O)O)c2)cn1` showed a cell viability of 63.8%.

`Nc1nc2c(ncn2COC(CO)CO)c(=O)[nH]1` came in with a cell viability of 68.6%.

As for `O=c1nc(N2CCN(CC3CCCCC3)CC2)sc2c([N+](=O)[O-])cc(C(F)(F)F)cc12`, the cell viability was 57.6%.

`NC(=O)C(c1ccccc1)(c1ccccc1)[C@H]1CCCN(CCc2ccc3c(c2)CCO3)C1` displayed a cell viability of 64%.

In the case of `CC(C)/N=c1\cc2n(-c3ccc(Cl)cc3)c3ccccc3nc-2cc1Nc1ccc(Cl)cc1`, the cell viability amounted to 72.6%.

As to `CCCCCc1ccc(C(=O)NCCn2cc(CCCCCc3c[nH]c(N)n3)nn2)cc1`, the cell viability stood at 66.1%.

Consider `CCC(C)NCC(O)Cn1c2ccc(Cl)cc2c2cc(Cl)ccc21` (configuration not stated), for which the cell viability amounted to 68.3%.

On to `COc1ccc(SC(=O)N[C@H](CCC(=O)O)C(=O)O)cc1`, for which the cell viability was determined as 59.7%.

`N[C@@H]1CN(c2c(F)cc3c(=O)c(C(=O)O)cn([C@@H]4C[C@@H]4F)c3c2Cl)CC12CC2` had a cell viability of 60.8%.

As for `Nc1nnc(-c2ccc(Cl)cc2)s1`, the cell viability came to 62.7%.

`CS(=O)(=O)c1ccc(Oc2ccc(Cl)cc2)cc1` came in with a cell viability of 69.7%.

In turn, `COc1ccc(CNC(=O)C(NS(=O)(=O)c2ccc3nc(C)sc3c2)C(C)C)cc1` (configuration not stated) displayed a cell viability of 64.5%.

`CC(N)C12CC3CC(CC(C3)C1)C2` (configuration not stated) registered a cell viability of 63.2%.

In turn, `Nc1nc(-c2ccccc2)nc2c1ncn2[C@@H]1O[C@H](COS(=O)(=O)NC(=O)c2ccccc2O)[C@@H](O)[C@H]1O` displayed a cell viability of 72.2%.

Consider `O=C(O)c1ccc(-n2nc(-c3ccccc3O)nc2-c2ccccc2O)cc1`, for which the cell viability worked out at 76.7%.

Turning to `CN(C)CC(=O)Nc1ccc2[nH]c(=O)c3ccccc3c2c1`, the cell viability was found to be 59.3%.

`O=C(N[C@H](Cc1cccc2ccccc12)C(=O)NCCc1c[nH]cn1)C1Cc2ccccc2C1` gave a cell viability of 62.3%.

Compound `CC(=O)N[C@H](C)C(=O)N[C@H](Cc1ccccc1)C(=O)O` gave a cell viability of 61.1%.

Compound `O=C(Nc1ccc(N2CCN(C(=O)c3ccccc3)CC2)cc1)c1ccc2c(c1)OCO2` had a cell viability of 60.1%.

With `O=C(c1ccc(F)cc1)N1CCN2C(=O)c3ccccc3C12c1ccccc1` (configuration not stated), the cell viability was 63.3%.

`CCCCc1ccc(-c2cc(C(=O)O)cc(-c3ccc(Cl)cc3)n2)cc1` displayed a cell viability of 68.9%.

Turning to `Cc1cc(CCOc2c(C)cc(-c3nnn(C)n3)cc2C)on1`, the cell viability was found to be 69.2%.

Consider `Nc1cc(N)c2nc(-c3ccccc3)c(Nc3ccc(F)cc3)nc2c1`, for which the cell viability worked out at 80.1%.

Consider `Clc1ccc(Cn2c(CN3CCCC3)nc3ccccc32)cc1`, for which the cell viability is 67.7%.

The compound `CNc1nc(=O)[nH]cc1F` yielded a cell viability of 68.4%.

Consider `O=C(/C=C\n1cnc(-c2cc(C(F)(F)F)cc(C(F)(F)F)c2)n1)NNc1ccccn1`, for which the cell viability turned out to be 62%.

`Cc1cc(C2CCCCC2)n(O)c(=O)c1` gave a cell viability of 78.2%.

As for `O=[N+]([O-])c1cn(Cc2nc(O)nc(O)c2Br)cn1`, the cell viability is 70.3%.

Consider `O=C(CP(=O)(O)O)NCCc1cccc(Oc2ccccc2)c1`, for which the cell viability was 65.7%.

As for `C[C@@H](NC(=O)c1cccc(-c2cnc(-c3cc4ccccc4cn3)[nH]2)c1)c1ccc(F)cc1`, the cell viability amounted to 74.3%.

Consider `OC1O[C@H](CSc2ccc(F)cc2)[C@@H](O)[C@H]1O` (some centres not stated), for which the cell viability is 67.7%.

As to `O=C(NCc1ccc2c3c(cccc13)C(=O)N2)c1cccs1`, the cell viability turned out to be 62.2%.

Consider `NC(=O)c1cnccn1`, for which the cell viability was found to be 68.1%.

The compound `CCc1oc2ccccc2c1C(=O)c1ccc(O)cc1` displayed a cell viability of 71.1%.

With `O=S(=O)(Nc1ccccc1)c1ccc(NC(=S)Nc2ccccc2)cc1`, the cell viability came out at 66.2%.

`C[C@@H](O)[C@H](N)C(=O)NS(=O)(=O)c1cccc(-c2ccc3[nH]ncc3c2)c1` had a cell viability of 63.3%.

The compound `O=C(Cc1ccccc1F)Nc1nc2ccccc2[nH]1` returned a cell viability of 69.7%.

With `O=[N+]([O-])c1cn2c(n1)OC[C@@H](OCc1ccc(OC(F)(F)F)cc1)C2`, the cell viability was determined as 64.4%.

Compound `O=C(Nc1nnc(-c2ccccc2)o1)c1ccc(F)cc1` registered a cell viability of 65.2%.

Take `O=C(NCCN1CCCCC1)c1cccc(C(F)(F)F)c1`: the cell viability was 70.6%.

In the case of `C=CCN(C(=O)OCc1ccc([N+](=O)[O-])cc1)C1CCN(CC[C@](C)(CN(C)S(=O)(=O)c2ccccc2)c2ccccc2)CC1`, the cell viability is 69.6%.

`Nc1ccc(-c2nc3cc(C(F)(F)F)ccc3n2C23CC4CC(CC(C4)C2)C3)cc1` displayed a cell viability of 66.3%.

On to `O=C(CCc1ccc2c(c1)OCO2)NCc1ccc(-c2ccccc2F)cc1`, for which the cell viability stood at 65.7%.

As to `Cc1nc(Nc2ccc(F)cc2)nc(N2CCc3ccccc3C2C)c1C` (configuration not stated), the cell viability turned out to be 65.9%.

In the case of `Cc1ccc(NC(=O)c2cc(Cl)ccc2O)cc1`, the cell viability was 65.7%.

`CONC(=N)c1ccc(-c2ccc(-c3ccc(C(=N)NOC)cc3)o2)cc1` yielded a cell viability of 63.9%.

`Nc1nc(=O)[nH]cc1F` gave a cell viability of 64.8%.

Compound `CC(C)c1cc2c(cc1S(=O)(=O)O)[C@@]1(C)CCC[C@@](C)(C(=O)O)[C@@H]1CC2` registered a cell viability of 64.8%.

Turning to `Cc1ccc(Oc2ccccc2-c2csc(N=C3NCCCN3)n2)c(C)c1`, the cell viability was found to be 68.5%.

`Cc1ccccc1NC(=O)Nc1cccc([N+](=O)[O-])c1` returned a cell viability of 71.1%.

For `O=C1NC(=O)C(Br)=C1Br`, the cell viability came out at 63.1%.

Compound `Cc1cccc(CC(=O)N[C@H]2CCOC2=O)c1` showed a cell viability of 77.2%.

In the case of `Fc1ccc(-n2cc(Cn3c(-c4cccc(F)c4)nc4ccccc43)nn2)cc1`, the cell viability stood at 71.1%.

`COc1c(NC(=O)[C@H]2CC[C@@H](COc3ccc([N+](=O)[O-])cc3)CC2)c(F)cc2c(=O)c(C(=O)O)cn(C3CC3)c12` registered a cell viability of 62.8%.

As to `CCC(C)(C)c1ccc(CC(C)CN2C[C@@H](C)O[C@@H](C)C2)cc1` (some centres not stated), the cell viability is 65%.

`O=C(O)c1cc(-c2ccccc2)nc2ccccc12`: the cell viability was determined as 70.7%.
